Bioassay records deposited in PubChem BioAssay by National Center for Advancing Translational Sciences (NCATS).
Shown are actives, neighbours in structure and some others; about 19% of the full set was active somewhere.
HT1080 IDH1KD tx = qHTS for induction of synthetic lethality in tumor cells producing 2HG: qHTS for the HT-1080-IDH1KD cell line; HT-1080 IDH1 knockdown viability, ATP luminescence, 48 h; Potency, µM (top dose mostly 46.1 µM), inactives show at the highest dose activity, negative = toxicity, hits mostly cytotoxic; actives 2% (n = 360,000);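 also: potency is read from the fitted curve at half-maximal effect; 0% = DMSO wells and -100% = cell-free medium wells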
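% activity derives from luminescence (CellTiter-Glo), normalised to DMSO and no-cell wells. HT-1080-IDH1KD cells, 750/well, had 48 h compound exposure at 37 °C.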
TDP1 cell noCPT = qHTS for Inhibitors of human tyrosyl-DNA phosphodiesterase 1 (TDP1): qHTS in cells in absence of CPT; DT40 Tdp1-/- hTDP1 cells, no CPT, ATP luminescence, 48 h; Potency, µM (doses to about 46.2 µM), for inactives: at the highest dose activity change, negative = growth inhibition, hits mostly inhibitors; actives 15% (n = 420,000); also: potency is read from the fitted curve at half-maximal effect; nearly all actives have a fitted effect of over 55% in size
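Chicken DT40 Tdp1-/- cells complemented with human TDP1, screened without camptothecin (DMSO vehicle only), 400 cells/well. Compounds pin-transferred, cells incubated at 37 °C for at least 48 hr. Growth read as ATP-dependent luminescence (CellTiter-Glo, 30 min at RT).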
HT1080NT lethal = qHTS for induction of synthetic lethality in tumor cells producing 2HG: qHTS for the HT-1080-NT fibrosarcoma cell line; HT-1080-NT fibrosarcoma viability, CellTiter-Glo ATP luminescence, 48 h; AID 686970, 2013; Potency, µM (top dose mostly 46.1 µM), for the others: at the highest dose activity, negative = less viability, hits mostly cytotoxic; actives 1.6% (n = 360,000);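 also: NT is the 2HG producing partner of a matched IDH1 knockdown line; potency is read from the fitted curve at half-maximal effect; 0% = DMSO-treated cells and -100% = media-only wells without cells; nearly all actives have a fitted effect of over 55% in size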
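750 cells/well, RPMI + 5% FBS; 2 h settle, compound pin-transfer, 48 h at 37 degrees C. CellTiter-Glo 10 min RT, luminescence. Normalized to DMSO and media-only wells.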
DT40 TDP1 CPT = qHTS for Inhibitors of human tyrosyl-DNA phosphodiesterase 1 (TDP1): qHTS in cells in presence of CPT. chicken DT40 Tdp1-/-;hTDP1 cells + 20 nM CPT, ATP luminescence, 48 h. Potency, µM (highest dose often 46.2 µM), for the others: at the top dose activity change, negative = growth inhibition, hits mostly inhibitors. actives 12% (n = 420,000); also: potency is read from the fitted curve at half-maximal effect; nearly all actives have a fitted effect of over 55% in size
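Chicken DT40 Tdp1-/- cells complemented with human TDP1, 400 cells/well, exposed to compounds plus 20 nM camptothecin for at least 48 h at 37 C; viability read as ATP content by CellTiter-Glo luminescence.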
IL-1B inflam inh = qHTS for Inhibitors of Inflammasome Signaling: IL-1-beta AlphaLISA Primary Screen | THP-1 LPS/ATP IL-1B secretion, AlphaLISA, 16 h; hits give low values | activity change, % at 57.5 µM | actives 4.7% (n = 360,000) | AID 743279, 2014; in the data active = activity change below about -50%; inconclusive = mostly about -30% to -49%
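THP-1 cells pretreated 1 hr with compounds (up to 57.5 uM final), then stimulated with LPS (250 ng/mL final) plus ATP (1.25 mM final); secreted IL-1B measured by AlphaLISA after 16 hr, decreased signal indicating inhibition.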
Numbers without * were called inactive; ? = inconclusive; · = not tested or not shown; ! = not confirmed by another sample; [ ] = dose if it differs, or a comment. Unless noted, calls follow the shape of the dose curve; as a rule, active = well fitted curve in the direction sought with a large enough effect; inconclusive = small, poorly fitted or top-dose-only effect, or another doubt; inactive = no such curve, though single readings can be large; an effect the other way counts as inactive or inconclusive. Unless noted, % is scaled to controls: 0 for no effect and ±100 for the full control effect.

SMILES	HT1080 IDH1KD tx	TDP1 cell noCPT	HT1080NT lethal	DT40 TDP1 CPT	IL-1B inflam inh
Cc1ccc(C)c(NC(=S)NCC(c2ccccc2)N(C)C)c1 (configuration not stated)	-2%	?	-1%	3%	-19
CC(O)CNCCOc1ccccc1OCc1ccccc1 (configuration not stated)	-6%	?	0%	?	-13
Cc1ccc(CNC(=O)COc2ccc(C)nc2[N+](=O)[O-])cc1	9%	-15%	-1%	-1%	6
C[C@H](Nc1ncnc2sc3c(c12)CCC3)C(=O)O	2%	1%	7%	0%	-4
CC(C)(C)OC(=O)N1CCC(c2c(C(=O)NCc3ccccn3)cnn2-c2ccccc2Cl)CC1	·	-29%	·	?	·
Cc1cccc(N2CCN(C(=O)c3ccc4ncsc4c3)CC2)c1C	5.8µM*	5.2µM*	2.6µM*	2.1µM*	12
CC1(C)C(=O)C=C[C@@]2(C)C1C=C[C@@]1(C)C2CC[C@@]2(C)C(c3ccoc3)OC(=O)C3OC312 (some centres not stated)	·	12µM*	·	16µM*	·
Cc1ccc(N2CC(C(=O)Nc3nnc(SCC(=O)N4CCOCC4)s3)CC2=O)cc1 (configuration not stated)	8%	9%	4%	14%	14
O=C(CCCCCl)Nc1c2c(nc3ccccc13)CCC2	-14%	-1%	-6%	-26%	-7
O=C(CSc1nnc(-c2cccs2)n1-c1ccccc1)N1CCCc2ccccc21	?	16µM*	-31%	?	?
CCC1=C([N+](=O)[O-])C(c2ccc3c(c2)OCO3)NC(=O)N1 (configuration not stated)	2%	17%	2%	5%	-16
O=c1cnc2cncnc2n1Cc1ccccc1Cl	·	1.3µM*	·	2.3µM*	·
O=C(CC1C(=O)NCCN1C(=O)Nc1ccccc1)Nc1cc(Cl)cc(Cl)c1 (configuration not stated)	26µM*	-1%	16µM*	-3%	?
NC(C(=O)O)C(CC(=O)O)c1ccc(Cl)cc1 (configuration not stated)	·	1%	·	-1%	·
O=C(O)c1ccc(S(=O)(=O)NC2CCCc3ccccc32)cc1 (configuration not stated)	13%	-8%	10%	-16%	5
Cc1c(C(=O)NN2CCCCC2)nn(-c2ccc(Cl)cc2Cl)c1-c1ccc(Cl)cc1	·	19µM*	·	?	·
O=C(NNc1cc(Br)c(O)c(Br)c1)c1ccccc1	-13%	18µM*	-8%	?	32
CCC(C)NC(=O)Cn1cnc2sc(C)c(S(=O)(=O)N3CCN(c4ccccc4OC)CC3)c2c1=O (configuration not stated)	-3%	-29%	1%	8%	2
C#CCN(C(=O)c1ccc(OC2CCN(Cc3ccccn3)CC2)cc1)C1CCCCC1	-2%	?	1%	16µM*	?
Cc1cc(C)c(S(=O)(=O)NC2CCN(Cc3ccccc3)CC2)c(C)c1	-12%	?	11%	?	-1
COC(=O)c1sccc1NC(=O)c1ccc(C(C)C)cc1	0%	-16%	-18%	-14%	7
CCNC(=S)N/N=C/c1cccc(OCc2c(F)cccc2Cl)c1	-15%	16µM*	-16%	?	0
CC(=O)Nc1ccc(NC(=O)CC2(CC(=O)N3CCOCC3)CCCC2)cc1	1%	-21%	1%	7%	8
Cc1cnc(CNc2ncncc2-c2cccc(C#N)c2)cn1	·	0%	·	-6%	·
Cc1nn(-c2ccccc2)c(C)c1CC(=O)NCC1Cc2cc(-c3cncnc3)ccc2O1 (configuration not stated)	·	-9%	·	7%[9.04 µM]	·
SMILES	HT1080 IDH1KD tx	TDP1 cell noCPT	HT1080NT lethal	DT40 TDP1 CPT	IL-1B inflam inh
COCC(C)n1c(SCC(=O)N2CCc3ccccc3C2)nc2ccccc2c1=O (configuration not stated)	-1%	1.8µM*	-4%	2.3µM*	-24
CN(CC(=O)Nc1ccc(F)cc1)C(=O)COC(=O)/C=C/c1ccc(OC(F)F)cc1	-8%	?	-12%	-15%	-87*
C/C(=N/NC(=O)c1nnn(-c2nonc2N)c1CSc1ccc(C)cc1)c1ccncc1	4%	-28%	7%	-2%	-6
Cc1ccn2c(NCc3ccccc3)c(-c3cccc(SC4CCCCC4)c3)nc2c1	?	?	?	23µM*	-79*!
COc1ccccc1N1CCN(C2CCCC(C)C2)CC1 (configuration not stated)	0%	-15%	4%	1%	-17
NC(c1csc(Nc2cnccn2)n1)C1CCCCC1 (configuration not stated)	10%	-86%	-1%	23µM*	-29
Clc1ccc(-c2nc(-c3cc4cc(Cl)ccc4o3)cs2)cc1	-4%	-5%	-4%	-7%	5
COc1ccc(CN2CCNC(=O)C2CC(=O)NCCCC2CCCC2)c(F)c1 (configuration not stated)	-6%	?	-10%	?	-11
COC(=O)c1ccc(COC(=O)CNC(=O)CNC(=O)c2ccc(OC)cc2)cc1	5%	?	8%	13%	-67*
CCCc1nnc(SCc2ccc(OC)cc2)n1N	21%	18µM*	24%	26µM*	-7
CCOc1ccc(C(F)(F)F)cc1NC(=O)COc1ccc(C(F)(F)F)cc1[N+](=O)[O-]	7%	12%	13%	-24%	-8
Cc1ccc(C)c(CN2C(=O)C(C)Oc3ccc(C)cc32)c1 (configuration not stated)	-18%	?	-16%	?	20
Cc1ccc(NC(=O)CN2C(=O)COc3ccc(S(=O)(=O)N4CCCCCC4)cc32)cc1C	·	15µM*	·	?	·
O=C(Nc1ccc(Cl)cc1)Nc1nnc(CSCc2ccccc2Cl)s1	0%	12µM*	4%	16µM*	11
